# Bioassay records: PubChem, National Center for Advancing Translational Sciences (NCATS)
# An excerpt weighted towards active compounds, which were near 21% of everything screened.
# TDP1 cell noCPT = qHTS for Inhibitors of human tyrosyl-DNA phosphodiesterase 1 (TDP1): qHTS in cells in absence of CPT; hit rate 15% among 420,000; AID 686978, 2013; DT40 Tdp1-/- hTDP1 cells, no CPT, ATP luminescence, 48 h; Potency, µM (titrated, usually from 46.2 µM), inactives show at the top dose activity change, negative = growth inhibition, actives largely listed as inhibitors; also: potency is read from the fitted curve at half-maximal effect; nearly all actives have a fitted effect of over 55% in size
#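 Camptothecin absent (DMSO only). Human TDP1-complemented DT40 knockout cells, 400 cells/well, 37 °C for minimum 48 hr; ATP measured via CellTiter-Glo, 30 min dark incubation, luminescence.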
# TDP1 cell CPT = qHTS for Inhibitors of human tyrosyl-DNA phosphodiesterase 1 (TDP1): qHTS in cells in presence of CPT | chicken DT40 Tdp1-/-;hTDP1 cells + 20 nM CPT, ATP luminescence, 48 h | Potency, µM (top dose mostly 46.2 µM), for inactives: top-dose activity change, negative = growth inhibition, most hits filed as inhibitors | hit rate 12% among 420,000 | AID 686979, 2013; also: potency is read from the fitted curve at half-maximal effect; nearly all actives have a fitted effect of over 55% in size
#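 Chicken DT40 Tdp1-/- cells stably complemented with human TDP1 were seeded at 400 cells/well in medium containing 20 nM camptothecin, exposed to pin-transferred compounds, and grown at 37 °C for at least 48 hr. Viability was read as ATP luminescence.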
# VP16 counter = VP16 counterscreen qHTS for inhibitors of ROR gamma transcriptional activity | hit rate 3.5% among 310,000 | Potency, µM (titrated, usually from 53.6 µM), without a hit: top-dose activity, negative = inhibition, usual class: inhibitors | Drosophila S2 Gal4-VP16 UAS-luciferase, luminescence, 20 h;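 also: Gal4-VP16 expression switched on by copper sulfate through the metallothionein promoter; potency is read from the fitted curve at half-maximal effect; nearly all actives have a fitted effect of over 50% in size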
# IL1B secr inh = qHTS for Inhibitors of Inflammasome Signaling: IL-1-beta AlphaLISA Primary Screen. AID 743279, 2014. THP-1 LPS/ATP IL-1B secretion, AlphaLISA, 16 h; stronger effect = lower value. activity change, % at 57.5 µM. hit rate 4.7% among 360,000; in the data active = activity change below about -50%; inconclusive = mostly about -30% to -49%
#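 Secreted IL-1B measured by AlphaLISA bead assay after 16 h compound exposure of THP-1 cells; compounds (final up to 57.5 uM) added 1 h before LPS (250 ng/mL) and ATP (1.25 mM) stimulation; lower signal means less secretion.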
# ELG1 repair inh = qHTS screen for small molecules that inhibit ELG1-dependent DNA repair in human embryonic kidney (HEK293T) cells expressing luciferase-tagged ELG1 | HEK293T ELG1-luciferase reporter, luminescence, 16 h; DNA damage induced by 5-fluorouridine | Potency, µM (doses to about 46.1 µM), without a hit: at the highest dose activity change, negative = inhibition, actives largely listed as inhibitors | hit rate 2.3% among 330,000 | AID 504467, 2011; also: potency is read from the fitted curve at half-maximal effect; nearly all actives have a fitted effect of over 55% in size
#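 Quantitative HTS, concentration-response format. 2,000 cells/well co-treated with 5-fluorouridine and compound, 16 hr in 5% CO2 at 37 °C; ONE-Glo luminescence read after 30 min.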
# RORg inh = qHTS for inhibitors of ROR gamma transcriptional activity | Potency, µM (doses to about 53.6 µM), for the others: at the top dose activity change, negative = inhibition, actives largely listed as inhibitors | AID 2551, 2010 | Drosophila S2 Gal4-RORgamma UAS-luciferase reporter, 20 h | hit rate 5.4% among 310,000; also: potency is read from the fitted curve at half-maximal effect; nearly all actives have a fitted effect of over 60% in size
# Target sequence (P51450 whole entry, looked up, the tested form may be a part): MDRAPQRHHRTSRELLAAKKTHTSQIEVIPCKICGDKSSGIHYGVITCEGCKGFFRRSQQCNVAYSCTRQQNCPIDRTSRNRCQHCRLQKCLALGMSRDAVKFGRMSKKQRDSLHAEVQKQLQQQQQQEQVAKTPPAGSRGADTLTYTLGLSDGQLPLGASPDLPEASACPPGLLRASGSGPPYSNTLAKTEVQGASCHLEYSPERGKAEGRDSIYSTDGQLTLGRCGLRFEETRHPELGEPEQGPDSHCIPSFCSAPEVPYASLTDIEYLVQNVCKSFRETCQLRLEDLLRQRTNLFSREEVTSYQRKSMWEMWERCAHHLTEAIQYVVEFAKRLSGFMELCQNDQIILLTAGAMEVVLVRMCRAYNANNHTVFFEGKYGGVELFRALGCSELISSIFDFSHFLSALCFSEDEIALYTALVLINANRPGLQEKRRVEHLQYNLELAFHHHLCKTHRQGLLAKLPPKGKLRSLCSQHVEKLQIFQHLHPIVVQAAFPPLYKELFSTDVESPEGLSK
#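 Using a luciferase readout, inhibitors were identified by reduced reporter activity in Drosophila cells coexpressing a copper-inducible Gal4–ROR gamma fusion and UAS-driven Photinus luciferase, incubated 20 hr after 700 uM copper sulfate.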
# * marks the source's active call; other numbers are inactive results; ? = inconclusive; / = not tested or not shown; [ ] = another dose, or the depositor's remark. Unless noted, calls follow the shape of the dose curve; as a rule, active = well fitted curve in the direction sought with a large enough effect; inconclusive = small, poorly fitted or top-dose-only effect, or another doubt; inactive = no such curve, though single readings can be large; an effect the other way counts as inactive or inconclusive. % is scaled to controls: 0 for no effect and ±100 for the full control effect.
SMILES,TDP1 cell noCPT,TDP1 cell CPT,VP16 counter,IL1B secr inh,ELG1 repair inh,RORg inh
Cn1c(=N)n(CC(=O)c2ccc(F)cc2)c2ccccc21,13µM*,16µM*,11µM*,2,?,8.9µM*
CCOC(=O)N1CCC(NC(=O)c2cnn(-c3cccc(Cl)c3C)c2C2CCN(C(=O)OC(C)(C)C)CC2)CC1,-10%,-15%,/,/,/,/
CN1CCN(CC(=O)c2ccccc2F)CC1,-8%,-4%,6%,1,0%,-9%
O=C(Nc1ccn(Cc2ccccc2F)n1)c1ccc(COc2ccc(Br)cc2)cc1,?,11µM*,?,-27,8%,?
COc1ccc(CCNC(=S)NCCc2c[nH]c3ccccc23)cc1,?,?,?,-14,6%,13µM*
Cn1nnnc1Sc1ncnc2scc(-c3ccc(F)cc3)c12,6.5µM*,16µM*,24%,-68*,20%,10µM*
CC(C)CCn1nnnc1CN1CCN(C(c2ccccc2)c2ccccc2)CC1,18µM*,?,-8%,3,?,2%
CN(C)c1ccc(C(O)c2cc3ccccc3s2)cc1 (stereo unspecified),?,-10%,/,-2,/,/
CCOC(=O)c1cnc2c(C)cc(C)cc2c1Nc1ccc(OCc2ccccc2)cc1,-18%,-10%,/,/,/,/
CC(NC=O)c1nc2ccccc2n1CCc1ccccc1 (stereo unspecified),?,?,-11%,18,-7%,3%
COc1cccc(N(Cc2nnc3n2CCCCC3)C(=O)Nc2cccc(Cl)c2)c1,-19%,-23%,/,/,/,/
COc1cc(OC)c(N(C)S(=O)(=O)c2cccc(C(=O)NCc3cccs3)c2)cc1Cl,?,?,/,15,/,/
CCOc1ccc(-c2nc(CSCC(=O)NC3CCCc4ccccc43)c(C)o2)cc1 (stereo unspecified),?,18µM*,5%,-77*,?,-16%
O=C1NC[C@H](Cc2ccc(O)cc2)N(C[C@@H]2CCCN2C[C@H](Cc2ccccc2)N2C[C@H](Cc3ccc(O)cc3)N(CC3CCCCC3)C(=O)C2=O)C1=O,?,?,/,-1,/,/
COc1cc(N=c2ssnc2Cl)c(OC)cc1Cl,2.6µM*,2.6µM*,25µM*,-88*,?,?
O=C(c1cccc(N2CCCC2=O)c1)N1CCN(c2cccc(Cl)c2)CC1,3.3µM*,?,-1%,4,?,5%
CCc1ccc2c(CC(=O)Nc3cccc(S(=O)(=O)N4CCOCC4)c3)coc2c1,?,-10%,/,-17,-21%,/
CC(=O)N1CCOC12CCN(Cc1ccccc1)CC2,7%,14%,/,-18,/,/
COc1ccc(-c2cc(C(=O)Nc3c(C)n(C)n(-c4ccccc4)c3=O)c3ccccc3n2)cc1OC,15µM*,?,-11%,3,7.3µM*,3%
CCOC(=O)Cn1cc(Cn2c3ccccc3c(=O)n2C(C)C)nn1,-8%,-9%,/,10,/,/
S=C(NC1CCCCC1)NN(c1ccccc1)c1ccccc1,?,?,5.6µM*,9,6%,2.5µM*
COc1ccc(NC(=O)CCNC(=O)Cn2ccc3ccccc3c2=O)cc1Cl,-12%,-1%,-1%,-2,2%,-12%
O=[N+]([O-])c1ccc(N/N=C/c2cccc(O)c2O)c(S(=O)(=O)N2CCOCC2)c1,13µM*,10µM*,-9%,27,?,-8%
COc1cccc(N(C)C(=S)Oc2ccc3c(c2)CCCC3)n1,-18%,?,?,/,/,-3%[10 µM]
CCOC(=O)CNC(=O)O[C@H]1C(=O)c2cc(OC)ccc2O[C@@H]1c1ccc(OC)c(Br)c1,/,/,-3%,/,/,0%
SMILES,TDP1 cell noCPT,TDP1 cell CPT,VP16 counter,IL1B secr inh,ELG1 repair inh,RORg inh
CC1(c2ccccc2)CC(C)(C)N2C(=O)C3(C(C#N)=C(N)Oc4cc(O)ccc43)c3cccc1c32 (stereo unspecified),?,?,-11%,-51*,-11%,5%
O=C(c1ccc(Br)cc1)N(Cc1nc2ccccc2c(=O)[nH]1)C1CCCC1,18µM*,?,?,?,?,16µM*
Cc1ccc(Cn2c(NCCc3ccccc3)nc3c2c(=O)n(C)c(=O)n3C)cc1,8.2µM*,6.5µM*,?,?,?,-33%
Cc1ccc(C)c(N2CCN(C(=O)C3CCN(c4nc(-c5ccc(C(C)C)cc5)no4)CC3)CC2)c1,10µM*,?,/,/,/,/
Clc1cccc(-c2cc3nc4c(c(NCc5ccco5)n3n2)CCCC4)c1,11µM*,21µM*,-7%,-96*,?,?
COc1ccccc1N1CCN(c2nc3ccc(C(=O)c4ccccc4)cc3n3c(C)nnc23)CC1,0%,-3%,/,/,/,/
N#Cc1cccc(C(c2nnnn2C2CCCC2)N2CCC(Cc3ccccc3)CC2)c1 (stereo unspecified),?,?,-10%,-17,-5%,24%
FC(F)(F)c1cccc(Oc2nc(-c3ccccc3)nnc2C(F)(F)F)c1,?,-20%,-11%,?,?,20%
O=C(Cn1ccc2cc(S(=O)(=O)N3CCCCC3)ccc21)NCc1ccccc1Cl,21µM*,18µM*,/,/,/,/
CCOC(=O)c1c(NC(=O)CCC(=O)N(CC)CC)sc2c1CC(C)(C)OC2,?,?,?,0,?,?
CCc1nc2cc(C(=O)N3CCC[C@H]3CO)cc(NC(=O)c3ccccc3OC)c2n1C,-7%,11%[9.04 µM],/,/,/,/
O=C(CN(C(=O)c1csnn1)c1ccccc1C(F)(F)F)NCc1ccccc1,-9%,-20%,6%,-12,-17%,?
C/C(=N\Nc1nccnc1Cl)c1ccc(O)c(C)c1,-1%,12%,-17%,14,?,?
COc1cccc(N2CCN(C(=S)Nc3cccc(C)c3)CC2)c1,-16%,?,-28%,14,-2%,7.1µM*
